{"source": "PubChem BioAssay (Tox21)", "note": "Results filed as inconclusive are left out. Values without a mark were called inactive. Calls follow the shape of the full dose curve."}
{"assay": "qHTS assay to identify small molecule agonists of the AP-1 signaling pathway - cell viability counter screen (AID 1159525); also: nearly all actives have a fitted effect of over 55% in size", "conditions": "ME-180 AP-1-bla cells viability, ATP luminescence, 5 h; series mostly up to 76.8 µM; viability change, negative = cytotoxic: at the top concentration", "from_the_text": "National Center for Advancing Translational Sciences [NCATS]\nNIH Chemical Genomics Center [NCGC]\nU.S. Environmental Protection Agency [EPA]\nNational Institutes of Environmental Health Sciences [NIEHS]\nNational Toxicology Program [NTP]\nU.S. Food and Drug Administration [FDA]\nActivator protein-1 (AP-1), a transcription factor, plays an important role in tumor genesis by regulating genes involved in cell proliferation, differentiation, apoptosis, and angiogenesis. AP-1 activity is induced by a complex network of signaling pathways that involves extracellular signals, such as growth factors. The AP-1 protein complex formed from c-Fos and c-Jun binding to the AP-1 response element results in transcriptional activation of genes containing such elements within their promoter.\nLow molecular weight molecules have been discovered and developed to modulate various components of these signaling pathways, for example, MAP kinase inhibitors. However, many points of pathway modulation remain untested due to the lack of chemical probes making this signaling locus of general interest.\nUsing a beta-lactamase reporter-gene under control of the AP-1 response element, a cell-based assay [CellSensor(TM) AP-1-bla ME-180 developed by Invitrogen Corp.] was used to measure EGF-induced signaling. The Tox21 10K library compounds were measured for their ability to positively modulate the action of EC50 EGF on reporter gene activity. Compounds were screened in a 15-pt titration series in 1536-well format. The cytotoxicity of the Tox21 compound library against this cell line was tested in parallel by measuring the intra cellular ATP content in the same wells.\nTox21 Assay Protocol Summary:\n2500 cells/5uL in Opti-MEM medium containing 0.5% dialyzed FBS, 0.1 mM NEAA, 1 mM sodium pyruvate and 10 mM HEPES was dispensed into 1536-well black wall/clear bottom plates using a Multidrop dispenser and cells were cultured at 37 degrees Celsius overnight. Next day 23 nL of compounds dissolved in DMSO, positive controls or DMSO were delivered to each well using a pin tool. The plates were incubated at 37 degrees Celsius for 5 hours. 1 uL of LiveBLAzerTM B/G FRET substrate (Solution A+B+C+D) was added to each well using a Flying Reagent Dispenser. After incubated at room temperature for 2.5 hours the plates were measured on an EnVision plate reader at Excitation 405nm, Emission1=460nm and Emission 2=530nm. The %Activity was determined from the ratio of 460nm/530nm.\nAfter the plates were read for Beta-Lactamase assay on Envision; 3 ul Cell Titer Glo (Promega) was added to measure the cytotoxicity and the plates were then incubated at RT in dark for 30 min. The luminescence was read on ViewLux (Perkin Elmer, Shelton, CT) using 6 sec exposure. ViewLux data was expressed as relative luminescence units.\nFor primary data analysis, raw plate reads for each titration point were first normalized relative to […] EGF control (100%) and DMSO only wells (basal, 0%).\nFor primary data analysis for viability assay, raw plate reads for each titration point were first normalized Tetra n-octyl ammonium bromide control (-100%) and DMSO (control, 100%)."}
{"smiles": "CCC[Si](OC)(OC)OC", "viability change, negative = cytotoxic": "8.28%"}
{"smiles": "CCCCCCCCCCCCN1CCOCC1", "viability change, negative = cytotoxic": "2.43%"}
{"smiles": "Cc1ccc2c(Cl)cc(Cl)c(O)c2n1", "viability change, negative = cytotoxic": "-4.96% [at 35.3 µM]"}
{"smiles": "N#Cc1ccc(CC(=O)c2cccc(C(F)(F)F)c2)cc1", "viability change, negative = cytotoxic": "-1.25%"}
{"smiles": "CCC1=C(C)CN(C(=O)NCCc2ccc(S(=O)(=O)NC(=O)NC3CCC(C)CC3)cc2)C1=O", "note": "(stereo not given)", "viability change, negative = cytotoxic": "-16.4% [at 35.3 µM]"}
{"smiles": "CC[C@H](NC(C)C)[C@H](O)c1ccc(O)c2[nH]c(=O)ccc12", "viability change, negative = cytotoxic": "-1.98% [at 35.3 µM]"}
{"smiles": "O=[N+]([O-])c1ccc(Cl)cc1Cl", "viability change, negative = cytotoxic": "-5.54%"}
{"smiles": "CCCCOC(=O)C(C)Oc1ccc(Oc2ccc(C(F)(F)F)cn2)cc1", "note": "(stereo not given)", "viability change, negative = cytotoxic": "1.23%"}
{"smiles": "CC(C)(C)c1cc(C=O)cc(C(C)(C)C)c1O", "viability change, negative = cytotoxic": "4.25% [at 35.3 µM]"}
{"smiles": "O=c1[nH][nH]c2ccccc12", "viability change, negative = cytotoxic": "3.14%"}
{"smiles": "O=[N+]([O-])c1cccc(I)c1", "viability change, negative = cytotoxic": "11.6%"}
{"smiles": "CC(C)Oc1ccccc1O", "viability change, negative = cytotoxic": "5.92%"}
{"smiles": "CCCCCCCCCCCCSCCOCCO", "viability change, negative = cytotoxic": "-0.238% [at 35.3 µM]"}
{"smiles": "CCCCCC1CCC(=O)O1", "note": "(stereo not given)", "viability change, negative = cytotoxic": "-8.04%"}
{"smiles": "CCCCC(CC)COCCC#N", "note": "(stereo not given)", "viability change, negative = cytotoxic": "3.78%"}
{"smiles": "COc1ccc(C(=O)Nc2ccccc2)cc1[N+](=O)[O-]", "viability change, negative = cytotoxic": "-1.58%"}
{"smiles": "CCOC(OCC)OCC", "viability change, negative = cytotoxic": "-1.27%"}
{"smiles": "C[C@H]1C[C@H]2[C@@H]3CCC4=CC(=O)C=C[C@]4(C)[C@@]3(F)[C@@H](O)C[C@]2(C)[C@@]1(O)C(=O)COP(=O)(O)O", "viability change, negative = cytotoxic": "4.17%"}
{"smiles": "Cc1cc(C)n(CO)n1", "viability change, negative = cytotoxic": "0.241%"}
{"smiles": "O=C(OCCOCCOCCOC(=O)c1ccccc1)c1ccccc1", "viability change, negative = cytotoxic": "-5.24%"}
{"smiles": "CCOc1ccc(NC(C)=O)cc1N", "viability change, negative = cytotoxic": "-0.795%"}
{"smiles": "Cc1c(-c2cccnc2)c2ccccc2n1CCCCC(=O)O", "viability change, negative = cytotoxic": "0.912%"}
{"smiles": "CCCc1ccc(OC)cc1", "viability change, negative = cytotoxic": "7.24%"}
{"smiles": "C[Si](C)(C)O[Si](C)(C)O[Si](C)(C)C", "viability change, negative = cytotoxic": "-0.954%"}
{"smiles": "O=C(O)c1ccncc1", "viability change, negative = cytotoxic": "-12%"}
{"smiles": "CC(C)(C(=O)O)c1ccc(C(O)CCCN2CCC(C(O)(c3ccccc3)c3ccccc3)CC2)cc1", "note": "(stereo not given)", "viability change, negative = cytotoxic": "0.798% [at 35.3 µM]"}
{"smiles": "CC(C)=CCCC(C)C=O", "note": "(stereo not given)", "viability change, negative = cytotoxic": "-5.27%"}
{"smiles": "CCc1ccc2c(c1)C(=O)c1ccccc1C2=O", "viability change, negative = cytotoxic": "1.28%"}
{"smiles": "O=C(Nc1ccccc1)c1cc([N+](=O)[O-])ccc1Cl", "viability change, negative = cytotoxic": "-20.8%"}
{"smiles": "Cc1c(N=C=O)cccc1N=C=O", "viability change, negative = cytotoxic": "8.38%"}
{"smiles": "CC(CC(C#N)(c1ccccc1)C(C)C)N(C)C", "note": "(stereo not given)", "viability change, negative = cytotoxic": "5.35% [at 35.3 µM]"}
{"smiles": "CCCC(=O)OCc1ccccc1", "viability change, negative = cytotoxic": "-1.8%"}
{"smiles": "CCOc1ccc2c(c1)C(C)CC(C)(C)N2", "note": "(stereo not given)", "viability change, negative = cytotoxic": "-0.369%"}
{"smiles": "CC(C)(C)c1ccc(CCC=O)cc1", "viability change, negative = cytotoxic": "-3.04%"}
{"smiles": "O=c1c2ccccc2oc2ccccc12", "viability change, negative = cytotoxic": "2.39%"}
{"smiles": "Oc1ccc(CCNCCCCCCNCCc2ccccc2)cc1O", "viability change, negative = cytotoxic": "7.15% [at 35.3 µM]"}
{"smiles": "O=C(O)c1ccc(O)c(O)c1", "viability change, negative = cytotoxic": "-1.91%"}
{"smiles": "Cc1ccc(S(=O)(=O)NC(=O)NC2CCCC2)cc1", "viability change, negative = cytotoxic": "2.56% [at 35.3 µM]"}
{"smiles": "CC/C=C\\CCO", "viability change, negative = cytotoxic": "0.227%"}
{"smiles": "CCCOC(C)=O", "viability change, negative = cytotoxic": "-5.42%"}
